Each structure is given as a SMILES string. Several values for one entry are separate records, joined by “and”; a condition that tells them apart may be missing. Equal values may be shown once. Records with an inconclusive call do not appear. Where a call stands in place of a potency, no number is given. Activity calls are given as the source filed them. Calls follow the shape of the dose curve; as a rule, active = well fitted activation curve with a large enough effect in the repeat runs; inconclusive = weak or mixed curves; inactive = no such curve, though single readings can be large or run the other way.
Potency is read from the fitted curve at half-maximal effect.

The assay can be described thus: qHTS assay for small molecules that induce genotoxicity in human embryonic kidney cells expressing luciferase-tagged ATAD5 (AID 651632). Also: nearly all actives have a fitted effect of over 15% in size. To be noted: HEK293T ATAD5-luciferase induction, 16 h; series mostly up to 83.3 µM. From the text:
U.S. Tox21 Program National Center for Advancing Translational Sciences [NCATS] NIH Chemical Genomics Center [NCGC] U.S. Environmental Protection Agency [EPA] National Institutes of Environmental Health Sciences [NIEHS] National Toxicology Program [NTP] U.S. Food and Drug Administration [FDA] Tox21 Assay Overview: As cancer cells divide rapidly and during every cell division they need to duplicate their genome by DNA replication. The failure to do so results in the cancer cell death. Based on this concept, many chemotherapeutic agents were developed but have limitations such as low efficacy and severe side effects etc. A new cell based assay was developed to find the compounds that effectively block DNA replication either by directly damaging DNA or by inhibiting other cellular mechanisms. Enhanced Level of Genome Instability Gene 1 (ELG1; human ATAD5) protein levels increase in response to various types of DNA damage. Using a luciferase reporter-gene tagged with ATAD5, a cell-based assay [developed by Kyungjae Myung, NHGRI, NIH] was used to measure the induction of ATAD5 in human embryonic kidney cells (HEK293T). So, increase in luciferase activity can be used to identify the compounds that cause genetic stress.
Tox21 Assay Protocol Summary: For genotoxicity screening, 2,000 cells in 5 uL/well were dispensed into white, solid-bottom 1536-well plates using a Multidrop Combi (Thermo Scientific) dispenser. Following transfer of 23 nL compound or DMSO vehicle by a pin tool, the plates were incubated 16 hr at 37C and 5% CO2. 5 ul Amplite (AAT Bioquest, Inc.) was then added to each plate and following 30 min incubation at room temperature, luciferase activity was quantified on a ViewLux CCD-based plate reader.
For the compound `CCCCCCCCCCCCCCCCC`, the Potency entry is “inactive”.

For `COC(=O)C1=C(C)NC(C)=C(C(=O)OC)C1c1ccccc1[N+](=O)[O-]`, the Potency entry is “inactive”.

Take `CCOc1ccc(C(=O)OCCN(CC)CC)cc1`: the Potency result is “inactive”.

`CCOC(=O)c1cccc(N)c1`: the Potency entry was “inactive”.

For the compound `COc1ccc(CCN(C)CCCC(C#N)(c2cc(OC)c(OC)c(OC)c2)C(C)C)cc1OC` (stereo not given), the Potency entry is “inactive”.

Turning to `O=c1n(CCO)c(=O)n(CCO)c(=O)n1CCO`, the Potency entry was “inactive”.

With `O=C1NC(=O)[C@@]2(CCOc3ccc(F)cc32)N1`, the Potency entry was “inactive”.

`O=S(O)CO`: the Potency entry is “inactive”.

As to `NC(=O)c1cn(Cc2c(F)cccc2F)nn1`, the Potency result is “inactive”.

As to `O=C(CCCN1CCC(O)(c2cccc(C(F)(F)F)c2)CC1)c1ccc(F)cc1`, the Potency entry is “inactive”.

In the case of `N=c1nc(N2CCCCC2)cc(N)n1O`, the Potency result was “inactive”.

In the case of `CC(C)(C)NCCNC(C)(C)C`, the Potency result is “inactive”.

For `Oc1ccc(C2CNCCc3c2cc(O)c(O)c3Cl)cc1` (stereo not given), the Potency entry is “inactive”.

Turning to `O=c1cc(-c2ccccc2)oc2ccccc12`, the Potency was 17.2 µM (active) and 19.3 µM (active).

Turning to `CO[C@]12C[C@@H](COC(=O)c3cncc(Br)c3)CN(C)[C@@H]1Cc1cn(C)c3cccc2c13`, the Potency entry was “inactive”.

As to `CCOC(=O)[C@H](CCc1ccccc1)N[C@@H](C)C(=O)N1[C@H](C(=O)O)C[C@@H]2CCC[C@@H]21`, the Potency result is “inactive”.

Take `CCN1CCC[C@H]1CNC(=O)c1cc(S(N)(=O)=O)ccc1OC`: the Potency entry was “inactive”.

`OCCOc1ccc(OCCO)cc1`: the Potency result was “inactive”.

For the compound `CC(C)c1cc2c(cc1S(=O)(=O)O)[C@@]1(C)CCC[C@@](C)(C(=O)O)[C@@H]1CC2`, the Potency result was “inactive”.

For `N=C(N)c1ccccc1`, the Potency result is “inactive”.

With `CO[Si](CCCOCC1CO1)(OC)OC` (stereo not given), the Potency entry is “inactive”.

For `COC(=O)c1c(Cl)c(Cl)c(C(=O)OC)c(Cl)c1Cl`, the Potency entry was “inactive”.

In the case of `Cc1cc2c(cc1S(N)(=O)=O)S(=O)(=O)CCC2`, the Potency result is “inactive”.

Turning to `CCN(CC)CCNC(=O)c1cc(S(C)(=O)=O)ccc1OC`, the Potency result is “inactive”.

Take `Cc1ccc(Cl)cc1Cl`: the Potency result is “inactive”.

For the compound `O=C(O)CCCc1ccccc1`, the Potency result is “inactive”.

On to `COc1nc(N)nc2c1ncn2[C@@H]1O[C@H](CO)[C@@H](O)[C@@H]1O`, for which the Potency entry was “inactive”.

In the case of `O=C(O)Cc1ccc(CCNS(=O)(=O)c2ccc(Cl)cc2)cc1`, the Potency entry was “inactive”.

As to `CCSC(=O)N(CC(C)C)CC(C)C`, the Potency result is “inactive”.

With `OC[C@]1(O)OC[C@@H](O)[C@H](O)[C@@H]1O`, the Potency entry was “inactive”.

Regarding `C=CCCCCCCCCC=O`, the Potency entry was “inactive”.

As for `O=C[C@H](O)[C@@H](O)[C@H](O)[C@H](O)CO`, the Potency result is “inactive”.

Turning to `COC(=O)[C@@H](N)Cc1ccc(O)c(O)c1`, the Potency entry was “inactive”.

Turning to `CC(C)(CC(=O)O)C(=O)O`, the Potency entry was “inactive”.

As to `CC/C=C\CC/C=C/C(OCC)OCC`, the Potency entry is “inactive”.

As to `CN1CCC(=C2c3ccccc3CC(=O)c3sccc32)CC1`, the Potency entry is “inactive”.

With `CS(=O)(=O)O`, the Potency result is “inactive”.

With `CC[N+](C)(C)c1cccc(O)c1`, the Potency entry is “inactive”.

In the case of `FC(F)OC(Cl)C(F)(F)F` (stereo not given), the Potency entry is “inactive”.

With `CC(=O)CC(C)(C)C1CCCCC1`, the Potency entry was “inactive”.
